Only some compounds are listed: those with a hit (about 11% of all), similar ones and a draw of the others.
IL-1B inflam inh = qHTS for Inhibitors of Inflammasome Signaling: IL-1-beta AlphaLISA Primary Screen | actives 4.7% (n = 360,000) | THP-1 LPS/ATP IL-1B secretion, AlphaLISA, 16 h; stronger effect = lower value | activity change, % at 57.5 µM; in the data active means activity change below about -50%; inconclusive means mostly about -30% to -49%; further: on the % scale 0 is the no-effect control and ±100 the full control effect
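Secreted IL-1B measured by AlphaLISA bead assay after 16 h compound exposure of THP-1 cells; compounds (final up to 57.5 uM) added 1 h before LPS (250 ng/mL) and ATP (1.25 mM) stimulation; lower signal means less secretion.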
VP16 counter = VP16 counterscreen qHTS for inhibitors of ROR gamma transcriptional activity. Drosophila S2 Gal4-VP16 UAS-luciferase, luminescence, 20 h. Potency, µM (top dose mostly 53.6 µM), for the others: top-dose activity, negative = inhibition, most hits filed as inhibitors. actives 3.5% (n = 310,000). AID 2546, 2010;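 further: Gal4-VP16 expression switched on by copper sulfate through the metallothionein promoter; potency means the concentration at half of the fitted maximal effect; on the % scale 0 is the no-effect control and ±100 the full control effect; nearly all actives have a fitted effect of over 50% in size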
SW480 rerep = A quantitative high throughput screen for small molecules that induce DNA re-replication in SW480 colon adenocarcinoma cells; Potency, µM (top dose mostly 46.1 µM), for the others: at the top dose re-replication activation, actives largely listed as activators; AID 624297, 2012; SW480 DNA re-replication, Hoechst DNA content imaging, 48 h; actives 1.8% (n = 340,000); further: potency means the concentration at half of the fitted maximal effect; % of control where 0% means no effect; nearly all actives have a fitted effect of over 55% in size
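Quantitative HTS format with DMSO vehicle controls; 48 hr drug incubation at 37 C, then 40 min Hoechst staining and scanning imager measurement at 405 nm excitation.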
MCF10A rereplic = A quantitative high throughput screen for small molecules that induce DNA re-replication in MCF 10a normal breast cells; MCF 10A DNA re-replication, Hoechst nuclear intensity, 48 h; Potency, µM (titrated, usually from 46.1 µM), for inactives: at the top dose activity, positive = re-replication, actives largely listed as activators; actives 2.9% (n = 350,000); further: potency means the concentration at half of the fitted maximal effect; % of control where 0% means no effect; nearly all actives have a fitted effect of over 50% in size
RORgamma inh = qHTS for inhibitors of ROR gamma transcriptional activity; Potency, µM (titrated, usually from 53.6 µM), for the others: at the highest dose activity change, negative = inhibition, hits mostly inhibitors; Drosophila S2 Gal4-RORgamma UAS-luciferase reporter, 20 h; Nuclear receptor ROR-gamma (Mus musculus), P51450; actives 5.4% (n = 310,000); further: potency means the concentration at half of the fitted maximal effect; on the % scale 0 is the no-effect control and ±100 the full control effect; nearly all actives have a fitted effect of over 60% in size
Target sequence (P51450 whole entry, looked up, the tested form may be a part): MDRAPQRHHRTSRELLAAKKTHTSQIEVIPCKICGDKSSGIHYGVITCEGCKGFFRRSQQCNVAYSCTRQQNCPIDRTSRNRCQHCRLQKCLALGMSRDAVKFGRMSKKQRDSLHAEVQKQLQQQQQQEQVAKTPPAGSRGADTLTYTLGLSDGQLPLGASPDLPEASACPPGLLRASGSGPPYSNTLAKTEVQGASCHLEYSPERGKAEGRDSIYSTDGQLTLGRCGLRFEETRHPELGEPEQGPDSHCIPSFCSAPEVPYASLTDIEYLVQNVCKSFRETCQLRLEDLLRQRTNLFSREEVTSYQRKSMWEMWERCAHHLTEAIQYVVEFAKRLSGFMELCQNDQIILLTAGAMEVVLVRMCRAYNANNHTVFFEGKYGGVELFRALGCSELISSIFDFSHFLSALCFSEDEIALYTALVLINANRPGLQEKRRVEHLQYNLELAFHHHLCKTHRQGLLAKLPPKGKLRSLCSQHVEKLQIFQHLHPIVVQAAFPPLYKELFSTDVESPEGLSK
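Schneider cells (Drosophila), stable Gal4 DBD–ROR gamma + UAS-luc; 1 hr cmpd preincubation; Cu2+ induction 700 uM final; 20 hr ambient; luminescence.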
* hit, by the source's call; [ ] = remark or other dose. Unless noted, the call rests on the fitted dose curve; in most records, active means well fitted curve in the direction sought with a large enough effect; inconclusive means small, poorly fitted or top-dose-only effect, or another doubt; inactive means no such curve, though single readings can be large; an effect the other way counts as inactive or inconclusive.

Nc1ccc2c(c1)C(=O)c1ccccc1C2=O was read as IL-1B inflam inh -3, VP16 counter -21%, SW480 rerep -1%, MCF10A rereplic 0% and RORgamma inh inconclusive.
CC(CCc1ccccc1)NC(=O)c1cc2sccc2n1C (configuration not stated) was read as IL-1B inflam inh -10, VP16 counter -5%, SW480 rerep inconclusive, MCF10A rereplic 15µM* and RORgamma inh -2%.
Screening COc1ccccc1-c1cc(C(=O)N/N=C\c2cnn(C)c2C)c2ccccc2n1 returned IL-1B inflam inh 14, VP16 counter 11%, SW480 rerep 1%, MCF10A rereplic inconclusive and RORgamma inh inconclusive.
Screening CC(=O)C1=CCC(c2ccc(Br)cc2)N(S(=O)(=O)c2ccc(C)cc2)C1 (configuration not stated) returned IL-1B inflam inh -52*.
Cc1ccc(-n2c(-c3cccc(C)c3)n[nH]c2=S)cc1 was read as IL-1B inflam inh 15, VP16 counter 7.1µM*, SW480 rerep inconclusive, MCF10A rereplic 21µM* and RORgamma inh 3.2µM*.
For O=C(/C=C/c1ccccc1)NC(=S)Nc1ccccc1O the results were IL-1B inflam inh -63*, VP16 counter inconclusive, SW480 rerep inconclusive, MCF10A rereplic 13% and RORgamma inh inconclusive.
Cc1cc(C)nc(/N=c2/ssnc2Cl)c1 was read as IL-1B inflam inh -101*, VP16 counter inconclusive, SW480 rerep 5%, MCF10A rereplic inconclusive and RORgamma inh 20µM*.
`COc1ccccc1CNc1nc(NCc2cccs2)nc2ccsc12` gave IL-1B inflam inh -17.
Screening c1csc(-c2csc3nc(CN4CCOCC4)nc(NCc4ccc5c(c4)OCO5)c23)c1 returned IL-1B inflam inh -26, VP16 counter inconclusive, SW480 rerep 3%, MCF10A rereplic inconclusive and RORgamma inh 18µM*.
CC(C)CC(=O)Nc1ccccc1N1CCCC1 was read as IL-1B inflam inh -1, VP16 counter 12%, SW480 rerep -7%, MCF10A rereplic 0% and RORgamma inh 2%.
Cc1ccc(OCC(=O)OCC(=O)NC2CCCCCC2)cc1C was read as IL-1B inflam inh -9.
Screening O=C1COc2ccc(C(=O)CCl)cc2N1 returned IL-1B inflam inh -90*, VP16 counter inconclusive, SW480 rerep 21µM*, MCF10A rereplic 21µM* and RORgamma inh inconclusive.
`CCOC(=O)C1(Cc2cccc(OC)c2)CCN(Cc2ccc3c(c2)OCCO3)CC1` gave IL-1B inflam inh -63*, VP16 counter -8%, SW480 rerep 0%, MCF10A rereplic 2% and RORgamma inh inconclusive.
For COC(=O)[C@@H](Cc1ccccc1)NC(=O)NCCc1c[nH]c2ccccc12 the results were IL-1B inflam inh -98*, VP16 counter 0%, SW480 rerep 1%, MCF10A rereplic 13% and RORgamma inh inconclusive.
C#CC[N+]1(CC#Cc2ccccc2)CCCCC1 was read as IL-1B inflam inh 11, VP16 counter 8%, SW480 rerep -33%, MCF10A rereplic -31% and RORgamma inh -7%.
For COc1ccc(NC(=O)c2nc[nH]c2C(=O)N(C)CCO)cc1 the results were IL-1B inflam inh -5.
Screening COc1ccc(-c2n[nH]c(=S)n2-c2ccc(C)cc2)cc1OC returned IL-1B inflam inh 27, VP16 counter inconclusive, SW480 rerep 0%, MCF10A rereplic 1% and RORgamma inh 16µM*.
CC1CCC2CC1C2(C)C (configuration not stated) was read as VP16 counter -3% and RORgamma inh -1%.
`COc1ccc(/C=C2\CCCC3C2=NN(C(=O)CSc2ncn[nH]2)C3c2ccc(OC)cc2)cc1` (configuration not stated) gave IL-1B inflam inh -85*, VP16 counter -4%, SW480 rerep inconclusive, MCF10A rereplic inconclusive and RORgamma inh 40%.
`Cc1cc(O)ccc1NC(=S)NC(=O)c1cncc(Br)c1` gave IL-1B inflam inh 15, VP16 counter 0.56µM*, SW480 rerep 0%, MCF10A rereplic -1% and RORgamma inh 0.79µM*.
`Cc1nc2cncnc2n(Cc2ccccc2)c1=O` gave VP16 counter -1% and RORgamma inh -9%.
`COc1ccc(-n2c(C)cc(/C=N/Nc3nnc(C)n3N)c2C)cc1` gave IL-1B inflam inh -81*, VP16 counter inconclusive, SW480 rerep inconclusive, MCF10A rereplic inconclusive and RORgamma inh inconclusive.
`Cc1nn(Cc2ccccc2)c2ncccc12` gave IL-1B inflam inh 6, VP16 counter -2%, SW480 rerep 2%, MCF10A rereplic 5% and RORgamma inh 5%.
`CCN(CC)CCNc1nc(-c2ccc(OC)cc2)c(-c2ccc(OC)cc2)s1` gave IL-1B inflam inh inconclusive, VP16 counter -10%, SW480 rerep 19%, MCF10A rereplic 14% and RORgamma inh inconclusive.
`CCc1ccc(NC(=O)C(C)OC(=O)c2ccc(NS(=O)(=O)c3ccc(C)c([N+](=O)[O-])c3)cc2)cc1` (configuration not stated) gave IL-1B inflam inh -77*, VP16 counter -4%, SW480 rerep inconclusive, MCF10A rereplic inconclusive and RORgamma inh inconclusive.
Screening c1ccc(COCc2ccccc2)cc1 returned VP16 counter -2% and RORgamma inh 1%.
`CC1=NN(C(=O)COc2cc(C)ccc2C(C)C)C(O)(c2ccccc2)C1` (configuration not stated) gave IL-1B inflam inh -22, VP16 counter 18µM*, SW480 rerep 12%, MCF10A rereplic inconclusive and RORgamma inh 11µM*.
Screening CCN(CC)CCNC(=O)c1cn(-c2ccccc2)nc1-c1cccs1 returned IL-1B inflam inh -21, VP16 counter 9%, SW480 rerep 3%, MCF10A rereplic -12% and RORgamma inh 23%.
For Cc1nn(-c2ccccc2)nc1C(=O)Nc1cccc(C(=O)NC2CC2)c1 the results were IL-1B inflam inh 9.
Screening CCCCC1(C(=O)OC)NC(c2ccc(O)cc2)C2C(=O)N(c3ccccc3)C(=O)C21 (configuration not stated) returned IL-1B inflam inh 0, VP16 counter -6%, SW480 rerep 1%, MCF10A rereplic -1% and RORgamma inh 9%.
Screening Cc1c(C(=O)NCc2ccccc2C(F)(F)F)sc(=O)n1Cc1ccc2ccccc2c1 returned IL-1B inflam inh -30.

Compound activity as filed in PubChem.
